Assay outcomes: PubChem BioAssay, National Center for Advancing Translational Sciences (NCATS)
Sampled rows, rich in hits. Any-hit rate of the full collection: about 12%.
HCV inh: HCV inhibition | Huh7.5.1 HCVcc-Cre infection, luciferase reporter, 44 h | Potency, µM (top dose mostly 41.8 µM), for the others: at the highest dose activity change, negative = inhibition, hits mostly inhibitors | 340,000 tested, 3.4% active | AID 651820; further: on the % scale 0 is the no-effect control and ±100 the full control effect
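HCVcc-Cre virus at an moi near 0.5 was added right after compound to cells cultured 4 h from seeding (1,000 cells/well). Luciferase activity was determined 44 h later, 15 min after substrate addition at RT.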
NS1 function inh: inhibitors of influenza NS1 protein function; Potency, µM (doses to about 46.1 µM), inactives show at the top dose activity, positive = more growth; 270,000 tested, 0.4% active; AID 2326; calls by dose curve; further: actives are rising curves; nearly all actives have a fitted effect of over 50% in size
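Read-out: OD600 growth recovery of NS1-expressing budding yeast. Cells grown overnight at 30C in -URA glucose medium, washed, resuspended and diluted 1:100 in 2% galactose assay medium, pH 6.0. Same strain lacking NS1 served as positive control.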
Pf growth 48h: inhibits P. falciparum growth in the first generation, 48 h | Potency, µM (top dose mostly 28.7 µM), inactives show at the highest dose activity change, negative = inhibition, hits mostly inhibitors | 310,000 tested, 5.9% active | P. falciparum luciferase growth in erythrocytes, 48 h; further: on the % scale 0 is the no-effect control and ±100 the full control effect
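Erythrocytes infected with P. falciparum carrying an integrated firefly luciferase reporter (2% hematocrit, 0.1% parasitemia final) were exposed to compounds in RPMI 1640 with 0.5% Albumax at 37 C, 5% CO2. Growth inhibition was scored as reduced luminescence.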
Pf growth 96h: P. falciparum growth inhibition at 96 hour, primary screen for plastid delayed-death inhibitors. P. falciparum luciferase reporter growth, 96 h. Potency, µM (titrated, usually from 28.7 µM), inactives show at the highest dose activity change, negative = inhibition, hits mostly inhibitors. 320,000 tested, 6.9% active. AID 504834; further: on the % scale 0 is the no-effect control and ±100 the full control effect
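Parasite growth measured via integrated firefly luciferase reporter in P. falciparum. Infected erythrocytes at 2% hematocrit, 0.05% parasitemia final were treated 96 hours at 37 C under 5% CO2, and luminescence was read.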
SARS PLpro yeast: blocks SARS-CoV papain-like protease in a yeast assay | S. cerevisiae expressing SARS-CoV PLpro, growth rescue | Potency, µM (titrated, usually from 32.9 µM), for inactives: top-dose activity, positive = growth rescue, most hits filed as activators | 330,000 tested, 0.19% active; calls by dose curve; further: 0% is about no effect; nearly all actives have a fitted effect of over 55% in size
AMA1 RON2 block: disrupts binding of P. falciparum AMA1 to RON2 | AlphaScreen AMA1-biotinylated RON2 peptide binding | Potency, µM (titrated, usually from 58.2 µM), without a hit: at the highest dose activity change, negative = inhibition, usual class: inhibitors | 360,000 tested, 0.2% active;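 further: 0% = vehicle wells and -100% = peptide control; nearly all actives have a fitted effect of over 45% in size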
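AMA1 (3D7) with his tag at 25 nM final met compounds first, then biotinylated RON2 peptide at 25 nM; detection used donor plus acceptor beads, 10 µg/mL apiece, read by AlphaScreen after 30 min at room temperature.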
The depositor's hits bear a star. Unless noted, the call rests on the fitted dose curve; in most records, active means well fitted curve in the direction sought with a large enough effect; inconclusive means small, poorly fitted or top-dose-only effect, or another doubt; inactive means no such curve, though single readings can be large; an effect the other way counts as inactive or inconclusive. Potency means the concentration at half of the fitted maximal effect.

How did O=C1Nc2ccc(F)cc2C12OCCO2 do in these assays?
HCV inh: -1%; NS1 function inh: 1%; Pf growth 48h: 38%; Pf growth 96h: -5%; SARS PLpro yeast: -2%; AMA1 RON2 block: -12%

What do the screens show for `CC(C)(C)C(O)(CC#CCN1CCCC1)c1ccccc1` (stereo unspecified)?
HCV inh: -12%; NS1 function inh: 1%; Pf growth 48h: -27%; Pf growth 96h: 1%; SARS PLpro yeast: -2%; AMA1 RON2 block: -10%

What do the screens show for `CCO[C@@H]1OC(C(=O)Nc2ccccc2)=C[C@H](c2csc3ccccc23)[C@H]1CCCO`?
HCV inh: -23%; NS1 function inh: 5%; Pf growth 48h: 7.4µM*; Pf growth 96h: inconclusive; SARS PLpro yeast: 1%; AMA1 RON2 block: 4%

What do the screens show for `CCc1ccc(C(c2c(C)nn(-c3ccccc3)c2N)c2c(C)nn(-c3ccccc3)c2N)cc1`?
HCV inh: inconclusive; NS1 function inh: -7%; Pf growth 48h: 8.3µM*; Pf growth 96h: inconclusive; SARS PLpro yeast: -1%; AMA1 RON2 block: inconclusive

Results for C=C1c2cccc(O)c2C(O)=C2C(=O)[C@@]3(O)C(O)=C(C(N)=O)C(=O)[C@@H](N(C)C)[C@@H]3[C@@H](O)[C@H]12 ?
Pf growth 48h: 3.2µM*; Pf growth 96h: 1.3µM*

What do the screens show for `O=C(c1sc2ccccc2c1Cl)N1CCC2(CC1)OCCO2`?
HCV inh: 15%; NS1 function inh: -3%; Pf growth 48h: 26%; Pf growth 96h: -3%; SARS PLpro yeast: -10%; AMA1 RON2 block: 3%

Results for COc1ccc(Br)cc1C(=O)Nc1ccc(NC(=O)c2ccco2)cc1 ?
HCV inh: -14%; NS1 function inh: 1%; Pf growth 96h: 42%; SARS PLpro yeast: 10%; AMA1 RON2 block: 12%

Results for OC1C2(Cc3ccccc3)CN3CCN(C2)CC1(Cc1ccccc1)C3 (stereo unspecified) ?
HCV inh: 15%; NS1 function inh: -3%; Pf growth 48h: inconclusive; Pf growth 96h: 0.93µM*; SARS PLpro yeast: -1%; AMA1 RON2 block: -6%

Results for COc1ccc(S(=O)(=O)N2CN(Cc3ccco3)c3nc4ccccc4nc32)cc1 ?
HCV inh: -6%; NS1 function inh: inconclusive; Pf growth 48h: 12µM*; Pf growth 96h: 43%; SARS PLpro yeast: -2%; AMA1 RON2 block: 11%

How did CCOC(=O)CSc1nc2c(sc(=S)n2-c2ccccc2OC)c(=O)n1-c1ccccc1OC do in these assays?
HCV inh: inconclusive; NS1 function inh: 20%; Pf growth 48h: 12µM*; Pf growth 96h: 11%; SARS PLpro yeast: 1%; AMA1 RON2 block: -5%

What do the screens show for `O=C(CC1NCCc2ccccc21)Nc1ccc(Oc2ccccc2)cc1` (stereo unspecified)?
HCV inh: 11µM*; Pf growth 48h: 352%; Pf growth 96h: inconclusive; SARS PLpro yeast: -3%; AMA1 RON2 block: 4%

How did O=C(CCNC(=O)Cn1ccc2ccccc2c1=O)NCC1CCCC1c1ccccc1 (stereo unspecified) do in these assays?
HCV inh: 7%; NS1 function inh: 12%; Pf growth 48h: 27%; Pf growth 96h: -28%; SARS PLpro yeast: -3%; AMA1 RON2 block: 7%

What do the screens show for `CCCCc1ccccc1NC(=S)NC1CCCC1`?
HCV inh: -26%; NS1 function inh: -72%; Pf growth 48h: 9.3µM*; Pf growth 96h: inconclusive; SARS PLpro yeast: 7%; AMA1 RON2 block: 40%

What do the screens show for `COc1ccc(-c2ccnc3nc(N4CCN(c5ccccc5)CC4)nn23)cc1`?
HCV inh: inconclusive; NS1 function inh: 8%; Pf growth 48h: inconclusive; Pf growth 96h: 9.3µM*; SARS PLpro yeast: 3%; AMA1 RON2 block: -2%

How did CN(C)/C=C/C(=O)c1ccc2noc(-c3cccc(F)c3)c2c1 do in these assays?
HCV inh: inconclusive; NS1 function inh: 1%; Pf growth 48h: -11%; Pf growth 96h: inconclusive; SARS PLpro yeast: -4%; AMA1 RON2 block: 0%

What do the screens show for `CCCOc1ccc(C(=O)NC(=S)N2CCN(c3cc4c(cc3F)c(=O)c(C(=O)O)cn4CC)CC2)cc1`?
HCV inh: 20%; NS1 function inh: -1%; Pf growth 48h: 15µM*; Pf growth 96h: 7%; SARS PLpro yeast: 2%; AMA1 RON2 block: 63%

How did COc1ccc(C(C)=O)cc1CSc1ccc(S(=O)(=O)N2CCOCC2)cn1 do in these assays?
HCV inh: inconclusive; Pf growth 48h: inconclusive; Pf growth 96h: inconclusive; SARS PLpro yeast: -5%; AMA1 RON2 block: -8%

How did COc1cccc(OC)c1/C=C/C(=O)NC1CCCCC1 do in these assays?
HCV inh: 3%; NS1 function inh: -9%; Pf growth 48h: 16%; Pf growth 96h: inconclusive; SARS PLpro yeast: -7%; AMA1 RON2 block: -3%

How did CC(C)CNC(=O)c1ccccc1C(=O)NC1(C(=O)NCC(C)C)CCCC1 do in these assays?
HCV inh: 0%; AMA1 RON2 block: -11%

Results for O=C(Nc1ccc(OCc2ccccc2)cc1)Nc1ccccc1C(=O)NCCCN1CCOCC1 ?
HCV inh: -22%; NS1 function inh: 0%; Pf growth 48h: inconclusive; Pf growth 96h: -21%; SARS PLpro yeast: -2%; AMA1 RON2 block: -12%

How did COc1ccc(/C=C/C(=O)NC(=S)Nc2cc3oc4ccccc4c3cc2OC)cc1 do in these assays?
HCV inh: 8%; NS1 function inh: 8%; Pf growth 48h: -4%; Pf growth 96h: 21%; SARS PLpro yeast: 1%; AMA1 RON2 block: 6%

What do the screens show for `CCCOc1ccc(Cn2c(C)nc([N+](=O)[O-])c2SCC(O)COC)cc1[N+](=O)[O-]` (stereo unspecified)?
HCV inh: -17%; NS1 function inh: 5%; Pf growth 48h: inconclusive; Pf growth 96h: 10µM*; SARS PLpro yeast: -1%; AMA1 RON2 block: -12%

Results for CC(C)CC(NC(N)=O)C(=O)OCC(=O)N(Cc1ccccc1)Cc1ccccc1 (stereo unspecified) ?
HCV inh: 19%; Pf growth 48h: 4%; Pf growth 96h: 4%; SARS PLpro yeast: -4%; AMA1 RON2 block: 21%

What do the screens show for `CCn1c(O)c(N=NC(=O)c2cccnc2)c2cc(Br)ccc21`?
HCV inh: inconclusive; NS1 function inh: -2%; Pf growth 48h: 10µM*; Pf growth 96h: inconclusive; SARS PLpro yeast: 1%; AMA1 RON2 block: 3%

Results for CC1CCCC(C)N1CCCNC(=O)c1ccc2nc(N3CCOCC3)sc2c1 (stereo unspecified) ?
HCV inh: -12%; NS1 function inh: 4%; Pf growth 48h: -12%; Pf growth 96h: 79%; SARS PLpro yeast: -4%; AMA1 RON2 block: 9%

Results for O=C(Nc1cccc(Cl)c1N1CCOCC1)c1cccnc1Cl ?
HCV inh: 17%; NS1 function inh: -5%; Pf growth 48h: 7%; Pf growth 96h: 16%; SARS PLpro yeast: -3%; AMA1 RON2 block: 15%

What do the screens show for `CC(=O)c1ccc(N2CCN(C(=S)Nc3ccc(Oc4ccccc4)cc3)CC2)cc1`?
HCV inh: 4.5µM*; Pf growth 48h: -19%; Pf growth 96h: inconclusive; SARS PLpro yeast: 1%; AMA1 RON2 block: 31%
